± gives the standard deviation.
Legend:
[1] = test system: MILI (PIWIL2) piRISC loaded with L1MC piRNA (26 nt); test: pre-steady-state target cleavage rate (min^-1); guide: L1MC piRNA 5'p-UAACUAAAUACUAUGCAAGCUGUAGG; higher = faster piRNA-guided slicing of the target
In short: (§1)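 A transcribed, DNA-blocked target RNA library (0.1 nM) and 1 nM active affinity-purified piRISC bearing one synthetic guide were incubated in HEPES–potassium acetate buffer at 33 °C for 0–8 or 0–960 min, either with or without 500 nM GTSF1 partner protein. Uncleaved targets were sequenced, normalised to depth and to weakly complementary targets, and pooled over three trials, with k3 capped at 0.0001 min^-1. The pre-steady-state cleavage rate was derived with a burst-and-steady-state fit.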

[2] = test system: EfPiwi piRISC loaded with L1MC piRNA (26 nt); test: pre-steady-state target cleavage rate (min^-1); auxiliary factor: 500 nM Ephydatia muelleri Gtsf1; guide: L1MC piRNA 5'p-UAACUAAAUACUAUGCAAGCUGUAGG; MIWI and MILI are mouse PIWI proteins and EfPiwi is from a freshwater sponge; tags in brackets are library labels; higher = faster piRNA-guided slicing of the target
In short: as §1

[3] = auxiliary factor: 500 nM mouse GTSF1
[4] = auxiliary factor: none (no GTSF1)

UCCUGGAUCAGCUUGGAUAGUAUUUAGUUA
pre-steady-state target cleavage rate [1, 3]: 0.185 ± 0.013 | pre-steady-state target cleavage rate [1, 4]: 0.00786 ± 0.0022 | pre-steady-state target cleavage rate [2]: 0.0092 ± 0.0025

UCCUCCUUCAGCUUGCAUUGUAUUUAGUUA
pre-steady-state target cleavage rate [1, 3]: 0.226 ± 0.019 | pre-steady-state target cleavage rate [1, 4]: 0.00662 ± 0.002 | pre-steady-state target cleavage rate [2]: 0.0307 ± 0.0077

UCCUGGUUGUGCUUGCAUAGUAUUUAGUUA
pre-steady-state target cleavage rate [1, 3]: 0.168 ± 0.018 | pre-steady-state target cleavage rate [1, 4]: 0.0141 ± 0.004 | pre-steady-state target cleavage rate [2]: 0.0119 ± 0.0045

UCCUGGUACAGUUUGCAUAGUAUUUAGUUA
pre-steady-state target cleavage rate [1, 3]: 0.254 ± 0.02 | pre-steady-state target cleavage rate [1, 4]: 0.0161 ± 0.005 | pre-steady-state target cleavage rate [2]: 0.00421 ± 0.0025

UCCUGGAAAGCUUGCAUAGUAUUUAGUUA
pre-steady-state target cleavage rate [1, 3]: 0.276 ± 0.016 | pre-steady-state target cleavage rate [1, 4]: 0.00624 ± 0.0022 | pre-steady-state target cleavage rate [2]: 0.035 ± 0.0098

UCCUGCUACAGCUUGCUAGUAUUUAGUUA
pre-steady-state target cleavage rate [1, 3]: 0.0195 ± 0.0079 | pre-steady-state target cleavage rate [1, 4]: 0.00519 ± 0.002 | pre-steady-state target cleavage rate [2]: 0.00473 ± 0.0031

UCCUGCUACUCCUUGCAUAGUAUUUAGUAA
pre-steady-state target cleavage rate [1, 3]: 0.188 ± 0.023 | pre-steady-state target cleavage rate [1, 4]: 0.00412 ± 0.002 | pre-steady-state target cleavage rate [2]: 0.00443 ± 0.003

UCCUGCUACAGCUUGCAUAGUUAUUUAGUUA
pre-steady-state target cleavage rate [1, 3]: 0.0195 ± 0.0087 | pre-steady-state target cleavage rate [1, 4]: 0.00428 ± 0.0024 | pre-steady-state target cleavage rate [2]: 0.00578 ± 0.0032

UCCUCCUAACAGCUUGCAUAGUAUUUAGUUA
pre-steady-state target cleavage rate [1, 3]: 0.213 ± 0.018 | pre-steady-state target cleavage rate [1, 4]: 0.0084 ± 0.0021 | pre-steady-state target cleavage rate [2]: 0.0133 ± 0.0051

UCCUGGAUCGCUUGCAUAGUAUUUAGUUA
pre-steady-state target cleavage rate [1, 3]: 0.29 ± 0.012 | pre-steady-state target cleavage rate [1, 4]: 0.00599 ± 0.0021 | pre-steady-state target cleavage rate [2]: 0.065 ± 0.011

UCCUCCUUCAGCUUGCAUAGUUUUUAGUUA
pre-steady-state target cleavage rate [1, 3]: 0.0603 ± 0.0091 | pre-steady-state target cleavage rate [1, 4]: 0.00556 ± 0.0016 | pre-steady-state target cleavage rate [2]: 0.00713 ± 0.0023

UCCUGGAUGUCCUUGCAUAGUAUUUAGUAUA
pre-steady-state target cleavage rate [1, 3]: 0.191 ± 0.03 | pre-steady-state target cleavage rate [1, 4]: 0.00617 ± 0.0026 | pre-steady-state target cleavage rate [2]: 0.00442 ± 0.0031

UCCUGGAUCACGCUUGCAUAGUAUUUAGUUA
pre-steady-state target cleavage rate [1, 3]: 0.205 ± 0.018 | pre-steady-state target cleavage rate [1, 4]: 0.00715 ± 0.0036 | pre-steady-state target cleavage rate [2]: 0.223 ± 0.05

UCCUCCUACAGCUUGCAUCGUAUUUAGUUA
pre-steady-state target cleavage rate [1, 3]: 0.129 ± 0.013 | pre-steady-state target cleavage rate [1, 4]: 0.00682 ± 0.0021 | pre-steady-state target cleavage rate [2]: 0.0492 ± 0.014

UCCUCCUAGAGCUUGCAUUGUAUUUAGUUA
pre-steady-state target cleavage rate [1, 3]: 0.213 ± 0.012 | pre-steady-state target cleavage rate [1, 4]: 0.00709 ± 0.0021 | pre-steady-state target cleavage rate [2]: 0.018 ± 0.0048

UCCUGGAACAGCUUGCAUAGUAUUUAGUUU [g2:g23:cont:t1U]
pre-steady-state target cleavage rate [1, 3]: 0.278 ± 0.02 | pre-steady-state target cleavage rate [1, 4]: 0.0155 ± 0.0044 | pre-steady-state target cleavage rate [2]: 0.0156 ± 0.0055

UCCUGCUACAGCUUGCAUAGUAUUUAGUGA
pre-steady-state target cleavage rate [1, 3]: 0.193 ± 0.033 | pre-steady-state target cleavage rate [1, 4]: 0.00299 ± 0.0027 | pre-steady-state target cleavage rate [2]: 0.00567 ± 0.0019

UCCUCGUACAGCAUGCAUAGUAUUUAGUUA
pre-steady-state target cleavage rate [1, 3]: 0.262 ± 0.015 | pre-steady-state target cleavage rate [1, 4]: 0.0102 ± 0.0022 | pre-steady-state target cleavage rate [2]: 0.0515 ± 0.013

UCCUGGAACAGGUUGCAUAGUUUUUAGUUA
pre-steady-state target cleavage rate [1, 3]: 0.0335 ± 0.0065 | pre-steady-state target cleavage rate [1, 4]: 0.00467 ± 0.0021 | pre-steady-state target cleavage rate [2]: 0.00366 ± 0.0018

UCCUGGUACAGCUUGCAUAGUACUUUAGUUA
pre-steady-state target cleavage rate [1, 3]: 0.147 ± 0.024 | pre-steady-state target cleavage rate [1, 4]: 0.00705 ± 0.0032 | pre-steady-state target cleavage rate [2]: 0.00549 ± 0.0027

UCCUGGAUGCGCUUGCAUAGUAUUUAGUUA
pre-steady-state target cleavage rate [1, 3]: 0.239 ± 0.016 | pre-steady-state target cleavage rate [1, 4]: 0.0108 ± 0.0028 | pre-steady-state target cleavage rate [2]: 0.0286 ± 0.0065

UCCUGGAUCAGCUUGCAUAGUAUAUAGUUA
pre-steady-state target cleavage rate [1, 3]: 0.268 ± 0.017 | pre-steady-state target cleavage rate [1, 4]: 0.00895 ± 0.0025 | pre-steady-state target cleavage rate [2]: 0.0716 ± 0.02

UCCUCCUACAGCUUGAAUAGUAUUUAGUUA
pre-steady-state target cleavage rate [1, 3]: 0.283 ± 0.015 | pre-steady-state target cleavage rate [1, 4]: 0.00723 ± 0.002 | pre-steady-state target cleavage rate [2]: 0.0651 ± 0.017

UCCUGCUACAGCUUGCAAGUAUUUAGUUA
pre-steady-state target cleavage rate [1, 3]: 0.138 ± 0.017 | pre-steady-state target cleavage rate [1, 4]: 0.00374 ± 0.0027 | pre-steady-state target cleavage rate [2]: 0.00614 ± 0.0027

UCCUGCUACAGCUUGGUUAGUAUUUAGUAA
pre-steady-state target cleavage rate [1, 3]: 0.148 ± 0.021 | pre-steady-state target cleavage rate [1, 4]: 0.00357 ± 0.0022 | pre-steady-state target cleavage rate [2]: 0.00273 ± 0.0024

— the supplement of paper PMC10338343
